# A number with no mark means an inactive call. Inconclusive results are not listed. Where a call stands in place of a potency, no number is given. The source made the active and inactive calls. Unless noted, calls come from the whole dose curve.
# How the values were obtained:
# [1] = Nuclear factor erythroid 2-related factor 2/antioxidant responsive element (Nrf2/ARE) small molecule agonists: qHTS cell viability counter screen in human keratinocytes (AID 1919968; active = well fitted curve in the direction sought with a large enough effect in the repeat runs; an effect the other way counts as inactive or inconclusive; note: nearly all actives have a fitted effect of over 55% in size); conditions: KeratinoSens HaCaT ARE cells viability, CellTiter-Fluor, 24 h; series mostly up to 92.4 µM
# Procedure, shortened: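 HaCaT ARE reporter line, 1,500 cells/well; 5 h settle, 37 C/5% CO2; cpd in DMSO pinned; 23 h exposure; CellTiter-Fluor, 1 h; fluorescence.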
# [2] = Nuclear factor erythroid 2-related factor 2/antioxidant responsive element (Nrf2/ARE) small molecule agonists: luciferase reporter gene qHTS assay in human keratinocytes (AID 1919969); conditions: KeratinoSens HaCaT ARE-luciferase, luminescence, 24 h; series mostly up to 92.4 µM; note: nearly all actives have a fitted effect of over 35% in size; note: potency is the fitted concentration of half-maximal effect
# [3] = target: Gonadotropin-releasing hormone receptor (Homo sapiens) (UniProt P30968); test: Human gonadotropin-releasing hormone receptor (GnRHR) small molecule agonists, calcium flux assay in GnRHR-HEK293 cells (AID 1920063); conditions: calcium flux fluorescence, agonist mode; series mostly up to 57.6 µM; note: nearly all actives have a fitted effect of over 35% in size
# Sequence of Gonadotropin-releasing hormone receptor (Homo sapiens) (P30968 whole entry, looked up): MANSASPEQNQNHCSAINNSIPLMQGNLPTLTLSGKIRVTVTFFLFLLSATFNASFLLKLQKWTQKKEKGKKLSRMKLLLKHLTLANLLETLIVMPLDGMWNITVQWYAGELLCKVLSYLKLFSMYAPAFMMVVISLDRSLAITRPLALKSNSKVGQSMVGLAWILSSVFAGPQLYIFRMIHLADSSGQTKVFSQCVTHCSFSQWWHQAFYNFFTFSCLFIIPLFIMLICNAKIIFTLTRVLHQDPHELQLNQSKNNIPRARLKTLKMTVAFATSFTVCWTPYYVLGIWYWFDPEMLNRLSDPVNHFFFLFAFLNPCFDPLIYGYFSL
# Procedure, shortened: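 GnRHR-HEK293, 1500 cells/well, 18 h 37 C/5% CO2; Ca dye 1 h 37 C; cpd pinned (DMSO), agonist mode; kinetic FL 480/540, 3 min, 1 s reads; 15 conc, n=3.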
# [4] = target: KiSS-1 receptor (Homo sapiens) (UniProt Q969F8); test: Human kisspeptin (KISS1R) small molecule agonists, calcium flux assay in KISS1R-HEK293 cells (AID 1920064; active = well fitted curve in the direction sought with a large enough effect in the repeat runs; an effect the other way counts as inactive or inconclusive); conditions: KISS1R-HEK293, calcium flux fluorescence, agonist; series mostly up to 76.8 µM
# Sequence of KiSS-1 receptor (Homo sapiens) (Q969F8 whole entry, looked up): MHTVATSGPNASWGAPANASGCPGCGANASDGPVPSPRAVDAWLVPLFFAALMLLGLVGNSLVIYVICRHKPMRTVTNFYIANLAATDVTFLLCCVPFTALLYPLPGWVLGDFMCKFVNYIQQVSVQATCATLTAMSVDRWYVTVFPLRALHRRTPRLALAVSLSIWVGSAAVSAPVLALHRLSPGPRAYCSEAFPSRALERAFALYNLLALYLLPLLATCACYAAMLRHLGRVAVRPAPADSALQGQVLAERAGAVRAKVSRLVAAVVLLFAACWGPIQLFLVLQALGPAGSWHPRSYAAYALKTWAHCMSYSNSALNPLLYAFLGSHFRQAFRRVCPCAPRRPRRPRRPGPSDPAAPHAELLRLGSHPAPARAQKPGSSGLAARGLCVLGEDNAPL
# Procedure, shortened: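 Stable human KISS1R HEK293 line; 18 h plating, 37 C/5% CO2; calcium dye 1 h 37 C; compound pin transfer; kinetic fluorescence Ex/Em 480/540, 3 min.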
# [5] = G protein-coupled receptor (GPCR) small molecule agonists, calcium flux assay: HEK293 wild type cell line counter screen (AID 1920065); conditions: HEK293 WT calcium flux, fluorescence, agonist mode; series mostly up to 57.6 µM
# Procedure, shortened: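 Kinetic fluorescence at Ex/Em 480/540, recorded every second over 3 min, served as the read-out after compound addition. Each compound was tested at 15 concentrations in triplicate on cells pre-loaded with calcium dye for 1 h.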
# [6] = p53 small molecule agonists, cell-based qHTS assay with human liver microsomes: qHTS cell viability counter screen (AID 1963579); conditions: p53RE-bla HCT-116 viability, ATP luminescence, 16 h, HLM; series mostly up to 66 µM; note: nearly all actives have a fitted effect of over 45% in size
# Procedure, shortened: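 HLM-supplemented (0.5 mg/mL final) and NADPH-supplemented (0.5 mg/mL final) p53RE-bla cultures, 4,000 cells per well, were dosed with compounds in DMSO for 16 h at 37 C; luminescent ATP detection (CellTiter-Glo, 30 min, room temperature) quantified surviving cells.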
# [7] = p53 small molecule agonists, cell-based qHTS assay with rat liver microsomes: qHTS cell viability counter screen (AID 1963580); conditions: p53RE-bla HCT-116 + rat microsomes, ATP viability, 16 h; series mostly up to 66 µM; note: nearly all actives have a fitted effect of over 45% in size
# Procedure, shortened: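 HCT-116 p53RE-bla, 4,000 cells/well, 5 h pre-incubation; cpd + rat liver microsomes 0.5 mg/mL + NADPH 0.5 mg/mL (final); 16 h, 37 C; CellTiter-Glo, 30 min RT; luminescence.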
# [8] = p53 small molecule agonists, cell-based qHTS assay: qHTS cell viability counter screen (AID 1963581); conditions: p53RE-bla HCT-116 viability, ATP luminescence, 16 h; series mostly up to 66 µM; note: nearly all actives have a fitted effect of over 45% in size
# Procedure, shortened: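 HCT-116 p53RE-bla cells, 4,000/well, plated 5 h before compound pin transfer; 16 h at 37 C; bla substrate 2 h RT; then CellTiter-Glo, 30 min RT, luminescence.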
# [9] = target: Muscarinic acetylcholine receptor M1 (Homo sapiens) (UniProt P11229); test: Cholinergic receptor muscarinic 1 (CHRM1) small molecule antagonists, cell-based qHTS assay (AID 1963588); conditions: CHRM1-CHO antagonist mode, calcium flux fluorescence; series mostly up to 61.5 µM; note: nearly all actives have a fitted effect of over 40% in size
# Sequence of Muscarinic acetylcholine receptor M1 (Homo sapiens) (P11229 whole entry, looked up): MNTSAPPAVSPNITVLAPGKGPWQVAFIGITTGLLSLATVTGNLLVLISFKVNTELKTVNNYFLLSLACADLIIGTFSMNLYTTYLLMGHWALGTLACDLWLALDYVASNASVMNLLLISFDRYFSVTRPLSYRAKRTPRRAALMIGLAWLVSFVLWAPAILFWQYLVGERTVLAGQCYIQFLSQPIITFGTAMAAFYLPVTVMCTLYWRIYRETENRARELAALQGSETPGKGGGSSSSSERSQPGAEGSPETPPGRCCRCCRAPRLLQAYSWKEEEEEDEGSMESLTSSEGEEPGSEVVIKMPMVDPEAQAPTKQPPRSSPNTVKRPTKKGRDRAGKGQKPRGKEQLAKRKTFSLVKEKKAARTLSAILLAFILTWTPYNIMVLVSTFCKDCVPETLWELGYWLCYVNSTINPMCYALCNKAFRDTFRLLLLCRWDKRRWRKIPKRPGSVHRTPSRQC
# Procedure, shortened: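 CHRM1-CHO calcium-flux assay, antagonist mode. Cells were seeded 18 h, dye-loaded 1 h at 37 C and given compound for 5 min at RT, then acetylcholine was added at 50nM. FDSS fluorescence was read 3 min; 15 concentrations, three runs.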
# [10] = target: Muscarinic acetylcholine receptor M1 (Homo sapiens) (UniProt P11229); test: Cholinergic receptor muscarinic 1 (CHRM1) small molecule agonists, cell-based qHTS assay (AID 1963589); conditions: CHRM1-CHO cells, agonist mode, calcium flux fluorescence; series mostly up to 76.8 µM; note: nearly all actives have a fitted effect of over 35% in size
# Procedure, shortened: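 Human M1 in stable CHO line; 18 h plating, 1 h dye load 37 C; cpd added (agonist mode); Ca2+ fluorescence kinetic read, 1 s intervals; 15 conc, 3 runs.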
# [11] = target: D(2) dopamine receptor (Homo sapiens) (UniProt P14416); test: Dopamine D2 receptor (DRD2) small molecule agonists, cell-based qHTS assay (AID 1963594); conditions: HEK293-DRD2 cAMP HTRF, agonist mode, 30 min; series mostly up to 92.4 µM; note: nearly all actives have a fitted effect of over 35% in size; note: potency is the fitted concentration of half-maximal effect
# Sequence of D(2) dopamine receptor (Homo sapiens) (P14416 whole entry, looked up): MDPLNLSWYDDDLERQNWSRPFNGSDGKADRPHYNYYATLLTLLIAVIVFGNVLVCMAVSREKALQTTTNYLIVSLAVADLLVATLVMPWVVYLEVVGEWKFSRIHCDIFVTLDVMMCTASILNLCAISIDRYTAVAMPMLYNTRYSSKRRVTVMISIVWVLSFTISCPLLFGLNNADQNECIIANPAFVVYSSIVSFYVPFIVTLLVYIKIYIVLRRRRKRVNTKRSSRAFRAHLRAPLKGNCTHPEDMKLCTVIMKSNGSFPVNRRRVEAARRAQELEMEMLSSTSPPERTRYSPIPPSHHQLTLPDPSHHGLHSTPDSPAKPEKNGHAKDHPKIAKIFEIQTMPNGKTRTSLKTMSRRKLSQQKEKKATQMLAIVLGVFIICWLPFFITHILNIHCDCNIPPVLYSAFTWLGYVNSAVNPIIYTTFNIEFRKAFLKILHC
# Procedure, shortened: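 cAMP accumulation in DRD2-HEK293 cells measured by HTRF after 1 h detection; compounds added 10 min before NKH477 (200nM […]) forskolin-analogue stimulation, 30 min at room temperature, with Ro20-1724 present at 0.1 mM final.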
# [12] = target: Beta-2 adrenergic receptor (Homo sapiens) (UniProt P07550); test: Adrenergic beta2 receptor (ADRB2) small molecule antagonists, cell-based qHTS assay (AID 1963592); conditions: CHO-ADRB2 cells, isoproterenol-stimulated cAMP HTRF ratio, 0.5 h; series mostly up to 92.4 µM; note: nearly all actives have a fitted effect of over 50% in size; note: potency is the fitted concentration of half-maximal effect
# Sequence of Beta-2 adrenergic receptor (Homo sapiens) (P07550 whole entry, looked up): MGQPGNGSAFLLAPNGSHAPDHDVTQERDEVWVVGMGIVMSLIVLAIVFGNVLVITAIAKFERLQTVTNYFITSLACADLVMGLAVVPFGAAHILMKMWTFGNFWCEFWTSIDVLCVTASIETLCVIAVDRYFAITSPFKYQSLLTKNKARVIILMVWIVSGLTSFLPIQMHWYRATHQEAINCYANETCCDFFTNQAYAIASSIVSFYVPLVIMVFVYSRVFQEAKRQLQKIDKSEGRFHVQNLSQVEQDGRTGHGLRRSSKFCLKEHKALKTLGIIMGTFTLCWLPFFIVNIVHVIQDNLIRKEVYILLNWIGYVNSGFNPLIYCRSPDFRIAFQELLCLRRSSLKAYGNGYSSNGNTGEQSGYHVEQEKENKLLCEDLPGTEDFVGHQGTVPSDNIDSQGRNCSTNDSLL
# Procedure, shortened: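 Cells (CHO, stable ADRB2 overexpression) incubated 18-20hr at 37C; compounds added from DMSO; agonist mix (1nM isoproterenol, 100uM IBMX, 25uM Ro-20-1724) added; 0.5hr RT; d2-cAMP and anti-cAMP-cryptate added; 1hr RT; 665/615 nm read.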
# [13] = cAMP Responsive Elements (CRE) small molecule agonists, cell-based qHTS assay (AID 1963590); conditions: CRE-bla HEK293T, beta-lactamase FRET ratio, 3 h; series mostly up to 92.4 µM
# Procedure, shortened: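 HEK 293T CRE-bla, 2,000 cells/well, 18 h preincubation 37 C/5% CO2; cpds (DMSO) pinned, 3 h; LiveBLAzer B/G FRET substrate, 2 h RT.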
# [14] = cAMP Responsive Elements (CRE) small molecule antagonists, cell-based qHTS assay (AID 1963591; active = well fitted inhibition curve with a large enough effect in the signal ratio in the repeat runs, not every such curve was filed as active; the % refers to the signal ratio); conditions: CRE-bla HEK293T, beta-lactamase FRET ratio; series mostly up to 92.4 µM
# Procedure, shortened: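 Beta-lactamase reporter read by FRET substrate (LiveBLAzer B/G) after 2 h at room temperature. CRE-bla HEK293T cells had received compound plus 0.25 uM (final) NKH477 for 3 h at 37 °C.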
# [15] = target: D(2) dopamine receptor (Homo sapiens) (UniProt P14416); test: Dopamine D2 receptor (DRD2) small molecule antagonists, cell-based qHTS assay (AID 1963595; active = well fitted inhibition curve with a large enough effect in the signal ratio in the repeat runs, with a control signal flat; the % refers to the signal ratio; note: potency is the fitted concentration of half-maximal effect); conditions: HEK293-DRD2 cAMP HTRF antagonist mode; series mostly up to 92.4 µM
# Procedure, shortened: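 In this cell-based antagonist screen, compounds act for 10 min at room temperature before a 30 min challenge with 12 nM quinpirole and 200 nM NKH477. cAMP is quantified by HTRF competition in DRD2-HEK293 cells containing 0.1 mM Ro20-1724.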
# [16] = target: 5-hydroxytryptamine receptor 2A (Homo sapiens) (UniProt P28223); test: 5-hydroxytryptamine receptor 2A (HTR2A) small molecule agonists, cell-based qHTS assay (AID 1963587); conditions: HTR2A-CHO cells, calcium flux fluorescence, agonist mode; series mostly up to 76.8 µM; note: nearly all actives have a fitted effect of over 30% in size
# Sequence of 5-hydroxytryptamine receptor 2A (Homo sapiens) (P28223 whole entry, looked up): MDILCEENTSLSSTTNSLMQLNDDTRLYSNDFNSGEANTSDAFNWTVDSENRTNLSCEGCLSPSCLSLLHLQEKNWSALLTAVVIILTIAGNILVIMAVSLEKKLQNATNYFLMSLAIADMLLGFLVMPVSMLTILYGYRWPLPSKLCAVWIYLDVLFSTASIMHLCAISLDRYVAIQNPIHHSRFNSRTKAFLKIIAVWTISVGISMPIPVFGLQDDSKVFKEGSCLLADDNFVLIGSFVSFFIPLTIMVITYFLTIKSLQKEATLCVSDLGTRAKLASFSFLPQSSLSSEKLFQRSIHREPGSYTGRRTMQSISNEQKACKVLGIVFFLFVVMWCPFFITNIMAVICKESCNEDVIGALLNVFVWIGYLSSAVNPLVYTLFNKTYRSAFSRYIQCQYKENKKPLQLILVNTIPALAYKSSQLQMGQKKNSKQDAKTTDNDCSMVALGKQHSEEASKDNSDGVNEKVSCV
# Procedure, shortened: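 Kinetic calcium-flux fluorescence (2 min, 1 sec intervals) after compound addition in agonist mode. HTR2A-CHO cells were cultured 18 h, then dye-loaded 1 h at 37 C.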
# [17] = target: Beta-2 adrenergic receptor (Homo sapiens) (UniProt P07550); test: Adrenergic beta2 receptor (ADRB2) small molecule agonists, cell-based qHTS assay (AID 1963593); conditions: CHO-ADRB2 cells, cAMP HTRF, 30 min; series mostly up to 92.4 µM; note: potency is the fitted concentration of half-maximal effect
# Procedure, shortened: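 CHO cells stably over-expressing ADRB2 were plated overnight at 37C, then dosed with compounds plus a stimulation mix containing 100uM IBMX and 25uM Ro-20-1724 for 0.5hr at room temperature. cAMP was measured by HTRF competition, 1hr.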
SMILES,Potency [1],Potency [2],Potency [3],Potency [4],Potency [5],Potency [6],Potency [7],Potency [8],Potency [9],Potency [10],Potency [11],Potency [12],Potency [13],Potency [14],Potency [15],Potency [16],Potency [17]
Cc1ccc(-c2ncc(Cl)cc2-c2ccc(S(C)(=O)=O)cc2)cn1,inactive,inactive,inactive,inactive,inactive,inactive,inactive,inactive,inactive,inactive,inactive,,,,,,
CC1=C(CC(=O)O)c2cc(F)ccc2/C1=C\c1ccc(S(C)(=O)=O)cc1,inactive,inactive,inactive,inactive,inactive,inactive,inactive,inactive,,,inactive,inactive,,,,,
Cn1c(=O)c2c(ncn2CC2OCCO2)n(C)c1=O,inactive,inactive,inactive,inactive,inactive,inactive,inactive,inactive,,,inactive,inactive,inactive,inactive,inactive,,
O=C1NCC2(CCN(CCc3ccccc3)CC2)O1,inactive,inactive,inactive,inactive,inactive,inactive,inactive,inactive,inactive,inactive,inactive,,inactive,inactive,inactive,inactive,
Cn1c(NCCN(CCO)CCCc2ccc([N+](=O)[O-])cc2)cc(=O)n(C)c1=O,inactive,inactive,inactive,inactive,inactive,inactive,inactive,inactive,inactive,,,inactive,inactive,inactive,inactive,,
C=Cc1ccc(C=C)cc1,inactive,inactive,inactive,inactive,inactive,inactive,inactive,inactive,,inactive,inactive,inactive,,inactive,inactive,inactive,
c1cc[c]([Bi]([c]2ccccc2)[c]2ccccc2)cc1,inactive,4.86 µM (active),inactive,inactive,inactive,inactive,inactive,inactive,inactive,inactive,,,,,9.69 µM (active),inactive,1.72 µM (active)
CC(CC=O)CCCC(C)(C)O (centres undefined),inactive,inactive,inactive,inactive,inactive,inactive,inactive,inactive,inactive,inactive,,,inactive,inactive,,inactive,inactive
NC(Cc1c[nH]c2ccccc12)C(=O)O (centres undefined),inactive,inactive,inactive,inactive,inactive,inactive,inactive,inactive,inactive,inactive,inactive,,inactive,inactive,inactive,inactive,
CN[C@@H]1[C@@H](O)[C@@H](O[C@@H]2[C@H](O)[C@H](O[C@H]3OC(CN)=CC[C@H]3N)[C@@H](N)C[C@H]2N)OCC1(C)O (some centres undefined),inactive,inactive,inactive,inactive,inactive,inactive,inactive,inactive,,,inactive,2.66 µM (active),inactive,inactive,,,
CC[C@H](C)C(=O)O[C@H]1C[C@H](O)C=C2C=C[C@H](C)[C@H](CC[C@@H](O)C[C@@H](O)CC(=O)O)[C@H]21,inactive,inactive,inactive,inactive,inactive,inactive,inactive,inactive,,,61.1 µM (active),inactive,inactive,,,,inactive
O=C(O)c1cccnc1Nc1cccc(C(F)(F)F)c1,inactive,23.7 µM (active),inactive,inactive,inactive,inactive,inactive,inactive,,,inactive,inactive,,inactive,inactive,,

# Source: PubChem BioAssay (Tox21)
